Screening data as filed in PubChem.
In the library only some 21% were active in any assay of this set; here they are far more common.
SARS PLpro yeast = inhibitors of SARS-CoV papain-like protease in yeast | hit rate 0.19% among 330,000 | AID 485353 | S. cerevisiae expressing SARS-CoV PLpro, growth rescue | Potency, µM (doses to about 32.9 µM), without a hit: top-dose activity, positive = growth rescue, hits mostly activators; note: potency is the fitted concentration of half-maximal effect; 0% is about no effect; nearly all actives have a fitted effect of over 55% in size
Pf growth 96h = P. falciparum growth inhibition at 96 hour, primary screen for plastid delayed-death inhibitors | hit rate 6.9% among 320,000 | Potency, µM (doses to about 28.7 µM), inactives show at the highest dose activity change, negative = inhibition, most hits filed as inhibitors | P. falciparum luciferase reporter growth, 96 h; active = well fitted inhibition curve with a large enough effect; inconclusive = small, poorly fitted or top-dose-only effect, or another doubt; inactive = no such curve, though single readings can be large or run the other way; note: potency is the fitted concentration of half-maximal effect; % is set by controls: 0 for no effect and ±100 for the full control effect
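Erythrocytes infected with luciferase-expressing P. falciparum were dispensed at 2% hematocrit and 0.05% parasitemia (final), then incubated with compounds 96 hours at 37 C in 5% CO2. Luminescence after detection reagent addition reported growth.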
NS1 inh = blocks influenza NS1 protein function; Potency, µM (top dose mostly 46.1 µM), inactives show at the top dose activity, positive = more growth; hit rate 0.4% among 270,000; note: potency is the fitted concentration of half-maximal effect; actives are rising curves; nearly all actives have a fitted effect of over 50% in size
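Compounds were scored for reversing the slow growth caused by influenza A NS1 in S. cerevisiae, measured by optical density at 600 nm. Assay medium contained 2% galactose at pH 6.0; NS1-free yeast of the same strain were the positive control.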
Pf growth 48h = P. falciparum growth inhibition at 48 hours (one generation); P. falciparum luciferase growth in erythrocytes, 48 h; hit rate 5.9% among 310,000; AID 504832; Potency, µM (highest dose often 28.7 µM), without a hit: at the highest dose activity change, negative = inhibition, actives largely listed as inhibitors; active = well fitted inhibition curve with a large enough effect; inconclusive = small, poorly fitted or top-dose-only effect, or another doubt; inactive = no such curve, though single readings can be large or run the other way; note: potency is the fitted concentration of half-maximal effect; % is set by controls: 0 for no effect and ±100 for the full control effect
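Growth was read as firefly luciferase luminescence after a 48 h, 37 C, 5% CO2 exposure of compounds to reporter-bearing P. falciparum cultures (0.1% parasitemia, 2% hematocrit final) in Albumax-supplemented RPMI 1640.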
Cycloheximide cs = affects cycloheximide protein synthesis inhibition readout, counter-screen | cell reporter, cycloheximide protein synthesis inhibition counterscreen | AID 2314 | max response, % | hit rate 12% among 300,000; in the data active = max response mostly above about 13%, no sharp cut-off; inactive = mostly below about 14%; note: read at 38.3 µM for the half of the compounds with a filed dose; 0% is about no effect
Shiga toxin inh = blocks Shiga toxin action in Vero cells; Vero cells, Shiga toxin protein synthesis inhibition reporter; inhibition, % at 38.7 µM; hit rate 9.2% among 290,000; AID 2315; in the data active = inhibition mostly above about 28%, no sharp cut-off; inactive = mostly below about 43%; note: 0% is about no effect
* marks the source's active call; other numbers are inactive results; u = inconclusive; x = no result shown; [ ] = another dose, or the depositor's remark. Unless noted, calls come from the whole dose curve.

SMILES | SARS PLpro yeast | Pf growth 96h | NS1 inh | Pf growth 48h | Cycloheximide cs | Shiga toxin inh
COc1ccc(S(=O)(=O)N2CCCCC2)cc1NC(=O)COC(=O)c1ccco1 | 5% | x | x | x | x | x
Cc1ccc(NC(=O)COC(=O)CCC2CCCC2)c(Br)c1 | 5% | -19% | x | 1% | x | x
COc1ccc(-c2csc(N(CCCN(C)C)C(=O)c3ccc(Br)cc3)n2)cc1 | -6% | u | -11% | u | 1 | x
COc1ccccc1C(=O)NCCOc1ccc(C)c(C)c1 | 1% | 40% | 17% | u | 25* | 39*
Cc1cc(Cl)ccc1N(CC(=O)NCc1ccccc1)S(C)(=O)=O | 8% | 0% | 1% | 0% | -2 | -7
CCn1cc(C(=O)NC2CCCc3c2cnn3-c2cccc(C)c2C)cn1 (stereo not given) | 1% | u | 9% | -12% | 10 | -3
COCCN(C(=O)c1cc(-c2ccncc2)nc2ccccc12)c1c(N)n(CC(C)C)c(=O)[nH]c1=O | 0% | 5% | x | 23% | x | x
COc1ccc(Cl)cc1NC(=O)CNC(c1ccccc1)c1ccccc1 | -6% | 1.7µM* | -17% | u | 3 | 14
CC(C)OC(=O)Cc1nc2sc(-c3ccccc3)cc2c(=O)[nH]1 | 0% | 31% | 3% | 123% | 61* | 69*
N#C/C(=C(/O)CSc1ccccn1)c1nc2ccccc2s1 | 0% | -5% | 17% | 73% | 25* | 47
CCOC(=O)C1(Cc2cccc(OC)c2)CCCN(C(=O)c2cc(CC(C)C)[nH]n2)C1 (stereo not given) | -1% | u | -9% | -22% | 53* | 87*
O=C(NC1CCS(=O)(=O)C1)c1ccc(S(=O)(=O)N2CCCCC2)cc1 (stereo not given) | 7% | -3% | 1% | 0% | 7 | 22
Cc1cccc(N2CCN(C(=O)n3ccnc3)CC2)c1C | -11% | 12µM* | -5% | u | -1 | 19
O=C(/C=C/Nc1ccc(F)cc1)c1ccco1 | -8% | x | -6% | 279% | 35* | 67*
COc1ccc(NC=O)c(C(=O)CCNC(C)=O)c1 | x | x | x | x | -2 | -13
COc1ccc(OC)c(C(=O)COC(=O)COc2ccccc2F)c1 | -1% | 19% | x | 11% | x | x
CS(=O)(=O)c1ccc(Cl)c(NC(=O)COC(=O)CNC(=O)c2ccc3ccccc3c2)c1 | 2% | 3% | x | 8% | x | x
CCOC(=O)c1c(N)sc(C)c1-c1ccccc1 | x | x | x | x | 6 | 3
CN1CCN(c2ccccc2NC(=O)c2ccc(N3CCCCC3)c([N+](=O)[O-])c2)CC1 | 1% | u | 4% | 13µM* | -5 | -16
CCOC(=O)C1CCCN(Cc2sccc2C)C1 (stereo not given) | 7% | 57% | 1% | x | 4 | 3
c1ccc(-c2nc3c([nH]2)CCc2nonc2-3)cc1 | 2% | -9% | x | 50% | 31* | 78*
CC(=O)c1ccc(OCCCC(=O)NCCc2ccccc2)cc1 | 6% | u | 9% | 3% | 31* | 51
O=C(O)c1c(-c2nccc3ccccc23)[nH]c(-c2ccccc2)c1S(=O)(=O)O | x | x | -7% | x | x | x
S=c1nc2ccccc2c2nc(-c3ccccc3Br)[nH]n12 | 3% | 2.3µM* | u | 2.9µM* | 1 | 1
CCS(=O)(=O)N1CCN(c2nc(-c3ccccc3)cs2)CC1 | -5% | u | 4% | 29% | 18* | 30
SMILES | SARS PLpro yeast | Pf growth 96h | NS1 inh | Pf growth 48h | Cycloheximide cs | Shiga toxin inh
Cn1c(CSCc2ccc(F)cc2)nnc1SCC(=O)N1CCN(c2ccccc2)CC1 | -16% | u | 4% | -19% | -2 | -6
COc1ccc(C2C=C(C)Nc3nc4ccccc4n32)cc1 (stereo not given) | -1% | 50% | x | 17% | 43* | 111*
COCCN(Cc1cc2cc(C)cc(C)c2nc1Cl)C(=O)Nc1ccccc1 | -14% | 0% | 3% | u | 16* | -13
c1ccc(CNc2ncnc3c2cnn3Cc2ccccc2)cc1 | -13% | u | -29% | u | -3 | -5
N#Cc1ccccc1NC(=O)c1cc(=O)c2ccccc2o1 | -7% | 266% | x | 95% | 19 | 59*
NS(=O)(=O)c1ccc(NC(=O)C2C3C=CC(C3)C2C(=O)O)cc1 (stereo not given) | 0% | 148% | 4% | 8% | -3 | -13
O=C(CCCOc1ccc(Cl)cc1Cl)NCCc1ccccn1 | 1% | 107% | -7% | 3% | 31* | 39*
CCOc1cccc(-c2c(C(=O)N/N=C/c3cccnc3)nnn2-c2nonc2N)c1 | 2% | u | 1% | 7% | -7 | -1
COC(=O)CCCC(=O)N1CCC(CO)(CCc2ccccc2)CC1 | x | u | 25% | 3% | -1 | 3
COc1ccc(C(=O)N2CCCCCC2)cc1S(=O)(=O)N1CCOCC1 | 2% | -12% | 6% | 6% | -2 | 3
CCCCn1c(NCc2ccc3c(c2)OCO3)nc2ccccc21 | 10% | u | -20% | u | 12* | 29
CC(C(=O)Nc1ccc2c(c1)OCCO2)N1CCN(C(=O)c2ccco2)CC1 (stereo not given) | 1% | u | -1% | x | -2 | 3
CCCC[C@@H](C)/C=C(C)/C=C(\C)C(=O)NC1=C[C@@](O)(/C=C/C=C/C=C/C(=O)NC2=C(O)CCC2=O)[C@@H]2O[C@@H]2C1=O | x | x | x | x | 6 | 6
O=C(NCc1cccs1)c1ccc(CS(=O)Cc2cccc(Cl)c2)o1 (stereo not given) | 1% | 14% | 9% | u | -1 | -3
COc1ccccc1NC(=O)c1ccc2nsnc2c1 | -2% | -1% | -7% | 174% | 26* | 107*
CCc1c(C)nc2cc(-c3cc(OC)cc(OC)c3)nn2c1N1CCN(CCN2CCOCC2)CC1 | 20% | 37% | 17% | 1.3µM* | -2 | -12
CCc1cccc2cc3c(N)c(C(=O)Nc4ccc(S(=O)(=O)N5CCCC5)cc4)sc3nc12 | 17% | u | 4% | 12µM* | -2 | -13
CC(=NNS(=O)(=O)c1cccc([N+](=O)[O-])c1)c1ccc(-n2ccnc2)cc1 | -4% | x | x | x | x | x
Clc1ccc(-c2noc(CSc3nnc(Cc4cccs4)n3-c3ccccc3)n2)cc1 | -9% | -10% | 29% | x | -6 | -9
O=C(O)c1ccccc1N=Cc1c(O)n(-c2nccs2)c(=O)c2ccccc12 | 0% | 1% | 6% | 7% | -1 | 22
CCN(CC)CCCN(C(=O)c1ccccc1F)c1nc(-c2ccc(OC)cc2)cs1 | 8% | -30% | -17% | 4.1µM* | -4 | -4
COc1ccc(S(=O)(=O)N(Cc2ccccc2)c2ccccc2C(=O)N2CCOCC2)cc1 | -2% | -8% | -1% | u | -3 | 2
Nc1nnn(Cc2ccccc2)n1 | -12% | -7% | 0% | -11% | -1 | -4
Cn1c(N)c(C(=O)COC(=O)CC(NC(=O)c2ccccc2Cl)c2ccccc2)c(=O)n(C)c1=O (stereo not given) | 2% | u | x | 1.3µM* | -2 | -8
O=c1[nH]cccc1-c1nc2ccccc2[nH]1 | -1% | 100% | 2% | -23%[0.00184 µM] | 21* | 55*
CCC(C)Sc1ccc([C@H]2N[C@@](Cc3ccccc3)(C(=O)OC)[C@H]3C(=O)N(CC)C(=O)[C@@H]23)cc1 (stereo not given in full) | 20% | 1.7µM* | x | 3.3µM* | x | x
